Pf apPOL inh: Pf-apPOL inhibitors, biochemical, fluorescence. AID 1794808, 2022. Recombinant Pf-apPOL, molecular beacon fluorescence, 1.5 h. Plasmodium falciparum apicoplast DNA polymerase (apPOL). 210,000 tested, 0.25% active. inhibition, % at 10 µM
mHTT-CaM PPI inh: mutant huntingtin-calmodulin interaction inhibitors – biochemical, AlphaScreen, primary screen; P42858; AlphaScreen His-mHTT/GST-CaM binding, luminescence; inhibition, % at 15 µM; 190,000 tested, 3.6% active;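 also: 0% = both proteins with DMSO and 100% = one protein alone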
* hit, by the source's call. A selection: hits, their analogues and other compounds. The true share with any hit is near 3.6%. Rule as the data show it: active = inhibition above about 50%; inactive = the rest.

How did COc1ccc(/C=C2\C(C)=C(C#N)c3nc(N)c(C#N)c(C)c32)cc1OC do in these assays?
Pf apPOL inh: -7; mHTT-CaM PPI inh: 29

How did O=C(Nc1cccc(F)c1)c1cc(I)ccc1Cl do in these assays?
Pf apPOL inh: -3; mHTT-CaM PPI inh: -28

What do the screens show for `CCC[C@H]1[C@@H](NC(=O)c2ccc(Cl)c(C(F)(F)F)c2)CC[C@@]23CCCN2C(=O)CCC[C@@H]13`?
Pf apPOL inh: 3; mHTT-CaM PPI inh: 96*

What do the screens show for `O=C(Nc1nnc(-c2ccco2)o1)c1cnccn1`?
Pf apPOL inh: -7; mHTT-CaM PPI inh: -9

How did CCC(=O)N1CCc2c(c(C(=O)NCc3ccccc3)nn2C)C1 do in these assays?
Pf apPOL inh: -5; mHTT-CaM PPI inh: -6

How did CCc1cc(C2CCCN2C(=O)Nc2cc(Cl)c(OC)cc2OC)on1 (centres undefined) do in these assays?
Pf apPOL inh: 6; mHTT-CaM PPI inh: 4

How did COc1cc(/C=C2\C(=O)ON=C2C)cc(Br)c1OCc1ccc(C)cc1 do in these assays?
Pf apPOL inh: 14; mHTT-CaM PPI inh: 70*

How did CC(C)(NC(=O)c1cccs1)C(=O)N1CCN(c2ccccc2)CC1 do in these assays?
Pf apPOL inh: -2; mHTT-CaM PPI inh: -11

Results for O=C(NCc1ccccc1C(F)(F)F)C1CCCN(c2nnc3ccccn23)C1 (centres undefined) ?
Pf apPOL inh: 1; mHTT-CaM PPI inh: -6

Results for O=C1C2C3c4ccccc4C(c4ccccc43)C2C(=O)N1CCc1c[nH]c2ccccc12 (centres undefined) ?
Pf apPOL inh: -89; mHTT-CaM PPI inh: 100*

Results for O=C(CC1CCCCC1)NCc1ccc2[nH]c3c(c2c1)CCCC3 ?
Pf apPOL inh: -5; mHTT-CaM PPI inh: 92*

How did COc1ccc(CCNC(=O)CN2CCC(c3nnc(-c4ccco4)o3)CC2)cc1OC do in these assays?
Pf apPOL inh: -3; mHTT-CaM PPI inh: -5

What do the screens show for `CC(=O)OC(C)C1CCC2C3CC[C@@H]4CC(=O)CCC4(C)C3CCC12C` (some centres undefined)?
Pf apPOL inh: -8

What do the screens show for `OCCn1c(-c2ccc(F)cc2)csc1=Nc1ccc(F)cc1`?
Pf apPOL inh: -2; mHTT-CaM PPI inh: 44

What do the screens show for `COc1ccc(C(=O)O/N=C(\N)Cc2ccc(Cl)cc2)cc1`?
Pf apPOL inh: -1; mHTT-CaM PPI inh: inactive

How did O=C1OC(c2ccc([N+](=O)[O-])cc2)=N/C1=C/c1ccc2c(c1)OCO2 do in these assays?
Pf apPOL inh: 31; mHTT-CaM PPI inh: -8

What do the screens show for `O=C(O)C(Cc1ccccc1)NS(=O)(=O)c1ccc(Cl)c(C(F)(F)F)c1` (centres undefined)?
Pf apPOL inh: 2; mHTT-CaM PPI inh: -4

How did CCOc1ccc(/C=C2\C(=O)Nc3ccc(Br)cc32)cc1 do in these assays?
Pf apPOL inh: -8; mHTT-CaM PPI inh: 40

Results for COc1ccc(OC)c(C2N(c3ccc(Cl)c(Cl)c3)C(=O)C3CCCN32)c1 (centres undefined) ?
Pf apPOL inh: -2; mHTT-CaM PPI inh: 100*

How did CN1CCN(c2ccc(C(=O)c3ccc(Cl)cc3)cc2[N+](=O)[O-])CC1 do in these assays?
Pf apPOL inh: -7; mHTT-CaM PPI inh: 62*

What do the screens show for `Cc1ccc(-n2nc3c(c2NC(=O)c2ccco2)CSC3)c(C)c1`?
Pf apPOL inh: -10; mHTT-CaM PPI inh: 52*

How did CCOc1ccc(-c2n[nH]c(C)c2Oc2ccc(F)cc2)c(O)c1 do in these assays?
Pf apPOL inh: -1; mHTT-CaM PPI inh: 26

Results for c1csc(C2=NN3C(C2)c2ccccc2OC32CCCC2)c1 (centres undefined) ?
Pf apPOL inh: -1; mHTT-CaM PPI inh: 56*

How did CCC(=O)N1CCN(c2cc(C)ccc2OC)C(=O)C1C (centres undefined) do in these assays?
Pf apPOL inh: -4; mHTT-CaM PPI inh: -7

Results for CCN(CC)CCCC(C)Nc1c2ccc(Cl)cc2nc2ccc(OC)cc12 (centres undefined) ?
Pf apPOL inh: 62*

What do the screens show for `OC(COCC12CC3CC(CC(C3)C1)C2)CN1CCN(Cc2ccccc2)CC1` (centres undefined)?
Pf apPOL inh: 2; mHTT-CaM PPI inh: 25

Results for c1ccc(-c2nnc(-c3ccco3)c(-c3ccco3)n2)nc1 ?
mHTT-CaM PPI inh: 100*

What do the screens show for `Cc1c(C(=O)NCc2ccc(F)cc2)oc2ccc(S(=O)(=O)N3CCCCCC3)cc12`?
Pf apPOL inh: 52*; mHTT-CaM PPI inh: -2

How did COc1ccc(NC(NC(=O)c2cccs2)C(=O)c2ccccc2)cc1 (centres undefined) do in these assays?
Pf apPOL inh: -1; mHTT-CaM PPI inh: 40

How did O=C1C(=Cc2ccccc2F)Oc2cc(O)ccc21 do in these assays?
Pf apPOL inh: 1; mHTT-CaM PPI inh: -6

What do the screens show for `CCCn1ncc(N2CCC(C(=O)NC3CC3)CC2)cc1=O`?
Pf apPOL inh: -4; mHTT-CaM PPI inh: -3

How did CC(=O)Nc1ccc(Cc2ccc(NC(C)=O)c(C)c2)cc1C do in these assays?
Pf apPOL inh: 4; mHTT-CaM PPI inh: -11

What do the screens show for `COc1cc(-c2nc(-c3cccs3)c(-c3cccs3)[nH]2)ccc1O`?
Pf apPOL inh: 0; mHTT-CaM PPI inh: 97*

What do the screens show for `COc1c(-c2ccccc2)oc2c(ccc3ccoc32)c1=O`?
Pf apPOL inh: -18

Results for COC(=O)Nc1nc(CC(=O)NCc2ccccc2Cl)cs1 ?
Pf apPOL inh: -6; mHTT-CaM PPI inh: -1

What do the screens show for `COc1cc(-c2nc(-c3ccsc3)c(-c3ccccc3)[nH]2)cc(OC)c1O`?
Pf apPOL inh: -7; mHTT-CaM PPI inh: 87*

Results for CCC(=O)N1CCc2c(c(C(=O)NCc3ccc(F)cc3)nn2C)C1 ?
Pf apPOL inh: -6; mHTT-CaM PPI inh: 18

How did CCC1CN(C(=O)Nc2ccc(F)cc2)c2ccccc2O1 (centres undefined) do in these assays?
Pf apPOL inh: -7; mHTT-CaM PPI inh: -10

Results for NC(=O)c1cccc(N=c2oc3ccc(Br)cc3cc2C(N)=O)c1 ?
Pf apPOL inh: 4; mHTT-CaM PPI inh: 71*

Results for Cc1cc(NC(=O)CSc2nnc(Cc3c(C)[nH]c(=O)[nH]c3=O)o2)no1 ?
Pf apPOL inh: -2; mHTT-CaM PPI inh: -20

Results for CN(C)C1CN(C(=O)c2ccsc2)CCC1(O)c1ccccc1 (centres undefined) ?
Pf apPOL inh: -5; mHTT-CaM PPI inh: 1

Results for O=[N+]([O-])c1cccc(C2NCCC3(O)CCCCC23)c1 (centres undefined) ?
Pf apPOL inh: 0; mHTT-CaM PPI inh: -13

How did O=c1oc2c(-c3ccccc3[N+](=O)[O-])cc(O)cc2s1 do in these assays?
Pf apPOL inh: 43; mHTT-CaM PPI inh: 61*

What do the screens show for `O=C(CC1CCN(S(=O)(=O)c2ccc(Cl)s2)CC1)N1CCC2(CC1)OCCO2`?
Pf apPOL inh: 3; mHTT-CaM PPI inh: 4

What do the screens show for `COc1ccc(S(=O)(=O)Nc2cc(S(=O)(=O)c3ccc(OC)cc3)c(O)cc2C)cc1`?
Pf apPOL inh: -4; mHTT-CaM PPI inh: 14

Results for O=C(NC(/C=C/c1ccccc1)c1cc([N+](=O)[O-])c2cccnc2c1O)C1CCCCC1 (centres undefined) ?
Pf apPOL inh: 10; mHTT-CaM PPI inh: 30
